A number with no mark means an inactive call. For some of these results: Measured potencies and affinities stand elsewhere. Active and inactive are the calls of the source. Unless noted, no rule for the calls is given here.

The nature of assay [1]: antimalarial activity against Dd2 strain (AID 2302;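 active = growth inhibition above 50% at the single 2 µM test dose, taken to imply half-maximal potency below 2 µM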;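 also: 0% = DMSO untreated growth and 100% = chloroquine plus artemisinin killed control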). To be noted: P. falciparum Dd2 in RBCs, LDH growth readout, 72 h; at 2 µM; active compounds read high.
Assay [2] in a line: human hepatoma cell viability loss – ATP luminescence, cytotoxicity control for P. falciparum antimalarial project, primary screen (AID 2303;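 active = inhibition above 50%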;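 also: 0% = DMSO wells and 100% = digitonin-killed cells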). To be noted: HepG2 viability, 24-48 h, at 10 µM, active compounds read high.
In assay [3] the target is L-lactate dehydrogenase (Plasmodium falciparum (isolate CDC / Honduras)) (UniProt Q27743). Kind of assay: PfLDH activity inhibition – cell lysate, 3D7 strain, counter-screen for P. falciparum growth inhibition project (AID 2304).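 Also: 0% = vehicle and 100% = reference inhibitor.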 The note with it: P. falciparum 3D7 crude extract, LDH APAD/NBT absorbance; at 2 µM; active compounds read high.
The nature of assay [4]: inhibition of 3D7 malaria parasite growth – strain 3D7 (AID 2306).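 Also: 0% = DMSO wells and 100% = chloroquine plus artemisinin control wells.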 The note with it: P. falciparum 3D7 erythrocytic growth, LDH absorbance, 72 h; at 2 µM; active compounds read high.
The target in assay [5] is Calcium-dependent protein kinase 1 (Plasmodium falciparum (isolate 3D7)) (UniProt P62344). Briefly: PfCDPK1 kinase inhibitors, biochemical, TCAMS library (AID 1159585; cut-off not given, nearly all actives have IC50 up to about 0.98 µM;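 also: inhibitors leave more ATP so luminescence rises with inhibition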). The note with it: recombinant PfCDPK1, Kinase-Glo ATP depletion luminescence. A general note: In Kinase-Glo more light means more ATP remaining.
The target in assay [6] is Plasmodium falciparum protein kinase 6 (PK6, PF3D7_1337100) (UniProt Q8IDW1). Kind of assay: PfPK6 kinase inhibitors, biochemical, TCAMS library (AID 1159586). The note with it: recombinant PfPK6, Kinase-Glo ATP depletion luminescence.
For assay [7], the target named is Protein kinase 7 (PK7), Plasmodium falciparum 3D7 (PF3D7_0213400) (UniProt Q7YTF7). Kind of assay: inhibition of Plasmodium PK7 catalytic activity – biochemical, TCAMS antimalarial set, Kinase-Glo luminescence (AID 1159587). To be noted: recombinant PfPK7, Kinase-Glo ATP depletion luminescence.
Assay [8] addresses Calcium-dependent protein kinase 4 (Plasmodium falciparum (isolate 3D7)) (UniProt Q8IBS5). Kind of assay: PfCDPK4 kinase inhibitors, biochemical, TCAMS library (AID 1159588; cut-off not given, nearly all actives have IC50 up to about 0.91 µM). To be noted: recombinant PfCDPK4, Kinase-Glo ATP depletion luminescence.

Calcium-dependent protein kinase 4 (Plasmodium falciparum (isolate 3D7)), sequence (Q8IBS5 whole entry, looked up): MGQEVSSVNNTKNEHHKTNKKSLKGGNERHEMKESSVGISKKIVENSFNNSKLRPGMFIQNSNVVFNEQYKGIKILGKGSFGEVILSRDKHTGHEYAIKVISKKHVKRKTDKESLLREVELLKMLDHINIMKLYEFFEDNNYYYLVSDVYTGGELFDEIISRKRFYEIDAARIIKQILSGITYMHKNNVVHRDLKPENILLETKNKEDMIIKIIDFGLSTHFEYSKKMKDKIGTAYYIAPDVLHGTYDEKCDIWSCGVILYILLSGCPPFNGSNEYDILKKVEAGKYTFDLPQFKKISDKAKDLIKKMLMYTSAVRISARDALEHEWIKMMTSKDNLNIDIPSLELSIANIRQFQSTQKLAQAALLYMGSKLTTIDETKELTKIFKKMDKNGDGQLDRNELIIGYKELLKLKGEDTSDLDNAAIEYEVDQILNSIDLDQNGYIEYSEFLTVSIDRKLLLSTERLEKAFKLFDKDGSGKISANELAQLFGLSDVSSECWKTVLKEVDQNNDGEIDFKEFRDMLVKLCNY
Plasmodium falciparum protein kinase 6 (PK6, PF3D7_1337100), sequence (Q8IDW1 1-305): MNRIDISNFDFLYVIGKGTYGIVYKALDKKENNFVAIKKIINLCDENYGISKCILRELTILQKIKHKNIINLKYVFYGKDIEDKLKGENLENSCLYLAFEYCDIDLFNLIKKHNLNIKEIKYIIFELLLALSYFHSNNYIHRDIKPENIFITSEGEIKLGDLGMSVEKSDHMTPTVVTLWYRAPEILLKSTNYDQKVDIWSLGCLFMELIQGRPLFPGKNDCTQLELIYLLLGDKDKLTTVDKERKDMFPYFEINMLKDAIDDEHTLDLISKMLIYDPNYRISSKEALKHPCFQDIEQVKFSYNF
L-lactate dehydrogenase (Plasmodium falciparum (isolate CDC / Honduras)), sequence (Q27743 whole entry, looked up): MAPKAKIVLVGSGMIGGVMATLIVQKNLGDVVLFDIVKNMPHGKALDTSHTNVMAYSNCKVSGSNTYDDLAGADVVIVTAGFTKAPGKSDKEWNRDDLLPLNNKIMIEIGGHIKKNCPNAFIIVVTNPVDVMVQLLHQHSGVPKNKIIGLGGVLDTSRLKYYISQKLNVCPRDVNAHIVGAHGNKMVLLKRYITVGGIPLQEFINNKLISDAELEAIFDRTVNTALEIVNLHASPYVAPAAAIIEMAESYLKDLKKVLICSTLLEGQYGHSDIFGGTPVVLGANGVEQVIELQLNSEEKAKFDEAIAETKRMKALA
Calcium-dependent protein kinase 1 (Plasmodium falciparum (isolate 3D7)), sequence (P62344 whole entry, looked up): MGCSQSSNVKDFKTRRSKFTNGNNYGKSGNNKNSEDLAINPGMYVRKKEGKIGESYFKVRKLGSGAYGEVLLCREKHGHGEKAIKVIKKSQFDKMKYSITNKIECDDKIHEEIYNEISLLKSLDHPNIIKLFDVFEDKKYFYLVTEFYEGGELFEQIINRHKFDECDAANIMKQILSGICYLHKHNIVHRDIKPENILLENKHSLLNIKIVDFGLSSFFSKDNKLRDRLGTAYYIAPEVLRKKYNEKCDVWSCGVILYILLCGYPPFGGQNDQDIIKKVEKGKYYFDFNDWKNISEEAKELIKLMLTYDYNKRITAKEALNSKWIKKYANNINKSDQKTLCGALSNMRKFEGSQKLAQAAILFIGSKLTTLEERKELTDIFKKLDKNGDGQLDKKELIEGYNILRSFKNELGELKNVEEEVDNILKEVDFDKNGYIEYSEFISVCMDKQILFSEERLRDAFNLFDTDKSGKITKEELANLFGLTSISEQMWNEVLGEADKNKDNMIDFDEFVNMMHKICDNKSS
Protein kinase 7 (PK7), Plasmodium falciparum 3D7 (PF3D7_0213400), sequence (Q7YTF7 1-343): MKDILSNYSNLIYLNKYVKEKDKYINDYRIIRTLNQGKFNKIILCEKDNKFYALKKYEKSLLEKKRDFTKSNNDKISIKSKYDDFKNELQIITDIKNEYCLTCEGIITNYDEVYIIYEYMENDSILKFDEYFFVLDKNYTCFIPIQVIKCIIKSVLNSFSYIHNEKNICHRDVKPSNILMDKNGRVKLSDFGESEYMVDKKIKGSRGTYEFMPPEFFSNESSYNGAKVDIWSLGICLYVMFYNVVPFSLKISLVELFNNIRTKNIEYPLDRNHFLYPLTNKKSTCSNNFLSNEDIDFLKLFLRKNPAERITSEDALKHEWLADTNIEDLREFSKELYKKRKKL

In general, inhibition refers to the change of the read-out against control, counted positive when it falls. Consider `CN(C)Cc1ccc2nc(-c3cccc(Cc4cc(Cl)ccc4OCc4ccc(Cl)cc4F)n3)[nH]c2c1`, for which the values for the growth inhibition in assay [1] and in assay [4] were 26% and 93% (active), respectively. Also, the inhibition is 43% in assay [2] and 1% in assay [3]. The result in assay [5], in assay [6], in assay [7] and in assay [8] was inactive.

As to `Cc1ccc(S(=O)(=O)/N=C(\N)NC(N)=O)cc1`, the figures for the growth inhibition in assay [1] and in assay [4] were 2% and 94% (active), respectively. In addition, the inhibition in assay [2] is 26%; in assay [3], 1%. Besides, the result in assay [5], in assay [6], in assay [7] and in assay [8] was inactive.

As to `c1ccc(Oc2ccc(Nc3ccnc(Nc4ccc(CN5CCOCC5)cc4)n3)cc2)cc1`, the growth inhibition was 38% in assay [1] and 92% (active) in assay [4]. The results for the inhibition in assay [2] and in assay [3] were 46% and -4%, respectively. The outcome in assay [5], in assay [6], in assay [7] and in assay [8] was inactive.

Regarding `Cc1cc(=O)c(-c2ccc(Oc3ccc(C(F)(F)F)cc3)cc2)c(C)n1O`, the growth inhibition is 78% (active) in assay [1] and 94% (active) in assay [4]. The inhibition in assay [2] was 18%; in assay [3], 0%. In addition, the outcome in assay [5], in assay [6], in assay [7] and in assay [8] was inactive.

`O=C(Nc1ccccc1)N(Cc1cccc(-c2cccc(CNCCc3ccccc3)c2)c1)C1CCN(Cc2ccccc2)CC1`: the growth inhibition in assay [1] is 87% (active); in assay [4] it was 100% (active). The inhibition was 100% (active) in assay [2] and 1% in assay [3]. Also, the outcome in assay [5], in assay [6], in assay [7] and in assay [8] was inactive.

As to `O=C(Nc1cccc(-c2nn3ncccc3c2-c2ccnc(Nc3ccc(N4CCOCC4)cc3)n2)c1)c1c(F)cccc1F`, the growth inhibition in assay [1] is 75% (active); in assay [4], 101% (active). Also, the inhibition in assay [2] was 75% (active); in assay [3], 7%. In addition, the outcome in assay [5], in assay [6], in assay [7] and in assay [8] was inactive.

As to `CCC(O)(C#Cc1c(C)nc(N)nc1N)CC`, the growth inhibition is -5% in assay [1] and 97% (active) in assay [4]. Also, the inhibition in assay [2] is 63% (active); in assay [3] it was 2%. Moreover, the outcome in assay [5], in assay [6], in assay [7] and in assay [8] was inactive.

In the case of `NC1CCN(CCc2ccc(NS(=O)(=O)c3ccc(-c4ccccc4)cc3)cc2)CC1`, the growth inhibition in assay [1] was 19%; in assay [4] it was 100% (active). In addition, the inhibition in assay [2] was 17%; in assay [3], 0%. In addition, the outcome in assay [5], in assay [6], in assay [7] and in assay [8] was inactive.

Regarding `NC(N)=NN=CC(=O)Nc1ccc(Cl)c(Cl)c1`, the growth inhibition in assay [1] was 0%; in assay [4], 97% (active). Besides, the inhibition in assay [2] was -14%; in assay [3], 0%. Moreover, the result in assay [5], in assay [6], in assay [7] and in assay [8] was inactive.

As for `Cc1cccc2[nH]c(-c3ccc(-c4cccc(CN5CCN(c6ccncc6)CC5)c4)s3)nc12`, the growth inhibition is 99% (active) in assay [1] and 101% (active) in assay [4]. Further, the inhibition was 48% in assay [2] and 6% in assay [3]. The outcome in assay [5], in assay [6], in assay [7] and in assay [8] was inactive.

`O=C(Nc1ccc(Cl)cc1)Nc1ccc2c(c1)N1CCN=C1S2`: the growth inhibition in assay [1] was 100% (active); in assay [4], 99% (active). The inhibition is 15% in assay [2] and -1% in assay [3]. Also, the outcome in assay [5], in assay [6], in assay [7] and in assay [8] was inactive.

Regarding `COc1ccc(CCN(C)CCCN2CCC(NC(=O)c3cccc4c(=O)c5ccccc5[nH]c34)CC2)cc1OC`, the growth inhibition was 72% (active) in assay [1] and 99% (active) in assay [4]. The inhibition in assay [2] was 19%; in assay [3], 2%. Besides, the outcome in assay [5], in assay [6], in assay [7] and in assay [8] was inactive.

Regarding `O=C(Nc1cccc(F)c1)NC1CCN(c2ccnc3cc(Cl)ccc23)C1` (stereo not given), the growth inhibition is 64% (active) in assay [1] and 101% (active) in assay [4]. Also, the inhibition in assay [2] was 13%; in assay [3], -1%. In addition, the result in assay [5], in assay [6], in assay [7] and in assay [8] was inactive.

For `FC(F)(F)Oc1cccc(CNc2noc(-c3sccc3Br)n2)c1`, the growth inhibition in assay [1] is 97% (active); in assay [4] it was 100% (active). The figures for the inhibition in assay [2] and in assay [3] were 0% and -3%, respectively. The outcome in assay [5], in assay [6], in assay [7] and in assay [8] was inactive.

Consider `CC(C)CNCc1ccc(-c2cccc(-c3nc4ccccc4[nH]3)c2)cc1`, for which the growth inhibition in assay [1] is 98% (active); in assay [4], 99% (active). The inhibition in assay [2] is 53% (active); in assay [3], -5%. The result in assay [5], in assay [6], in assay [7] and in assay [8] was inactive.

For the compound `CCCCCCN1CCC(NCc2cccc([N+](=O)[O-])c2)CC1`, the growth inhibition in assay [1] is 16%; in assay [4], 100% (active). For the same compound, the inhibition in assay [2] is -2%; in assay [3] it was 0%. The outcome in assay [5], in assay [6], in assay [7] and in assay [8] was inactive.

For the compound `COc1c(C2CCN(CCCCNC(=O)c3ccc(-c4ccc(Cl)cc4)cn3)CC2)ccc2c1CCCC2`, the values for the growth inhibition in assay [1] and in assay [4] were 14% and 93% (active), respectively. Besides, the inhibition is 100% (active) in assay [2] and -3% in assay [3]. Further, the result in assay [5], in assay [6], in assay [7] and in assay [8] was inactive.

In the case of `CC(=O)Oc1cc(C)ccc1C1CCN(CCCCNC(=O)c2ccc(NC(=O)c3ccc(Cl)cc3)cc2)CC1`, the values for the growth inhibition in assay [1] and in assay [4] were 57% (active) and 100% (active), respectively. The results for the inhibition in assay [2] and in assay [3] were 12% and -5%, respectively. For the same compound, the outcome in assay [5], in assay [6], in assay [7] and in assay [8] was inactive.

On to `COc1ccc(-c2nc3cccnc3n2CC(=O)Nc2c(C)cc(C)cc2C)c(OC)c1`, for which the growth inhibition is 21% in assay [1] and 91% (active) in assay [4]. For the same compound, the inhibition in assay [2] was 77% (active); in assay [3], 1%. The outcome in assay [5], in assay [6], in assay [7] and in assay [8] was inactive.

`COc1ccc(C2CC(c3cccs3)=NN2C(=O)c2ccco2)cc1OC` (stereo not given): the growth inhibition in assay [1] was 97% (active); in assay [4] it was 101% (active). Further, the inhibition in assay [2] was -3%; in assay [3], 4%. The result in assay [5], in assay [6], in assay [7] and in assay [8] was inactive.

The values above are taken from PubChem BioAssay.
